Source: PubChem BioAssay
This is a sample that favours compounds with a hit; in the whole collection about 1.2% have one here.
USP7 inh: inhibitors of human USP7 deubiquitinase | 0.3% of 47,000 active | AID 1645854 | Q93009 | purified USP7, Ub-rhodamine cleavage fluorescence | inhibition, % at 20 µM
USP10 inh: blocks human USP10 ubiquitin-rhodamine cleavage; Q14694; purified USP10, Ub-rhodamine fluorescence, 60 min; inhibition, % at 20 µM; 1.1% of 47,000 active; AID 1645856
UCHL1 block: human UCHL1 deubiquitinase inhibition | P09936 | purified UCHL1, Ub-rhodamine cleavage fluorescence | inhibition, % at 20 µM | 0.2% of 47,000 active | AID 1645859
Target sequence (P09936 whole entry, looked up): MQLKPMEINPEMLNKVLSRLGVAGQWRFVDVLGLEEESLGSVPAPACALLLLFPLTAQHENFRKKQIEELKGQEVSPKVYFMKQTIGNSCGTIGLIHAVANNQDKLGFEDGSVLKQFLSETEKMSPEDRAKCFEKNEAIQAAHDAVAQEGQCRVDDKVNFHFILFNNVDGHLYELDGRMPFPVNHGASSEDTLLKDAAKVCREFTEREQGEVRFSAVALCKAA
Starred values were filed as active, the others as inactive; x = not tested or not shown. Cut-off read from the data, not from the text of the source: active = inhibition above about 30%; inactive = the rest.

SMILES | USP7 inh | USP10 inh | UCHL1 block
COc1ccc2c(CNCCc3ccc(Cl)cc3)c(C(=O)O)[nH]c2c1 | x | 3 | 2
CCc1ccc(CN(C)C(=O)c2ccc(NS(=O)(=O)c3ccc(F)c(F)c3)cc2)cc1 | 9 | 38* | 8
O=C(Nc1cccc(-c2nc3cnccc3o2)c1)c1ccccc1F | -1 | 2 | -4
CCN1C(=O)COc2ccc(NC(=O)c3ccc(OCc4nonc4C)cc3)cc21 | 1 | 7 | 3
Cc1cc(-c2cnc(N(C)C)nc2-c2ccc(CNC(=O)Cc3ccc(F)cc3)cc2)on1 | 0 | 2 | 11
CC1=C(C(=O)NCc2ccccc2)C(c2ccc(C)cc2)n2ncnc2N1 (stereo unspecified) | 6 | 2 | 2
COc1cc(OC)cc(-n2c(=O)c3ccccc3n(CC(=O)NCCC3=CCCCC3)c2=O)c1 | 10 | 16 | 0
COc1ccccc1NS(=O)(=O)c1cc(C(=O)NCc2ccncc2)ccc1C | 5 | 1 | 6
CC(OC(=O)c1cc(S(=O)(=O)Nc2ccc(S(C)(=O)=O)cc2)ccc1Cl)C(=O)Nc1ccc([N+](=O)[O-])cc1C(F)(F)F (stereo unspecified) | 1 | 18 | 3
Cc1ccc(S(=O)(=O)N2CCCCC2)cc1NC(=O)c1cc2c(s1)CCC2 | 7 | 8 | 2
COC(=O)C1=CC(OC)=C(Cl)C(=O)C12OC(=O)c1c(O)cc(C)cc1O2 (stereo unspecified) | -92 | 2 | 33*
COc1ccc(N2C(=O)[C@@H]3[C@H]4c5ccccc5C=CN4C(C(=O)Nc4ccc5c(c4)OCO5)[C@@H]3C2=O)cc1 (stereo partly specified) | -155 | -7 | -144
O=C(Nc1cc(F)c2nc(N3CCOCC3)ccc2c1)C1CCC1 | -4 | 0 | 3
COc1cccc(NC(=O)C(C)OC(=O)c2ccc(NS(=O)(=O)c3ccc(F)c(F)c3)cc2)c1 (stereo unspecified) | 6 | 12 | 1
O=C(CCCn1c(=O)c2ccccc2n(CC(=O)Nc2ccc(Br)cc2F)c1=O)NCc1ccccc1Cl | 0 | -3 | 0
COc1cc(C)cc2c1C(=O)c1c(cc(O)c(Cl)c1O)C2=O | 72* | 5 | 73*
Cc1nc(-c2ccc(NC(=O)N3CCN(c4ccccn4)CC3)cc2)no1 | 5 | 1 | 2
COc1ccc(Cl)cc1NC(=O)Cn1c(=O)n(CCCCC(=O)NCCc2ccccc2)c(=O)c2ccccc21 | 2 | 43* | 0
COc1ccccc1OC(C)C(=O)Nc1ccc2nsnc2c1 (stereo unspecified) | -4 | 4 | 6
Cc1c2oc3c(C)ccc(C(=O)NC4C(=O)N[C@@H](C(C)C)C(=O)N5CCCC5C(=O)N(C)CC(=O)N(C)C(C(C)C)C(=O)OC4C)c3nc-2c(C(=O)NC2C(=O)N[C@H](C(C)C)C(=O)N3CCCC3C(=O)N(C)CC(=O)N(C)C(C(C)C)C(=O)OC2C)c(N)c1=O (stereo partly specified) | -15 | -2 | 2
O=C(Cn1cnc(-c2ccccc2)cc1=O)Nc1ccc(Oc2ccccc2)cc1 | 16 | 20 | 3
CCC(=O)Nc1nc2cc(NC(=O)Nc3cc(C)cc(C)c3)ccc2s1 | 12 | 32* | -2
CCOc1ccc(NC(=O)Cn2c(=O)n(CCC(=O)NCc3ccccc3OC)c(=O)c3ccccc32)cc1 | 12 | 34* | 1
COc1cccc(NC(=O)C2C3C=CC4(O3)C2C(=O)N(CCc2ccc(Cl)cc2)C4C(=O)NC2CCCCC2)c1 (stereo unspecified) | 7 | 35* | 2
O=C(Cn1c(=O)c2ccccc2n(CC(=O)Nc2ccc(F)c(Cl)c2)c1=O)NCc1ccco1 | 7 | 15 | 3
SMILES | USP7 inh | USP10 inh | UCHL1 block
CCOC(=O)c1ccc(NC(=O)Cn2c(=O)n(-c3ccc(CC(=O)NCc4ccco4)cc3)c(=O)c3ccccc32)cc1 | 9 | 33* | 0
CC(C)=CCc1c2c(c3occ(-c4ccc(O)c(O)c4)c(=O)c3c1O)C=CC(C)(C)O2 | -12 | 63* | 15
COc1cccc(NC(=O)C2C3C=CC4(O3)C2C(=O)N(CCc2ccccc2Cl)C4C(=O)NC2CCCCC2)c1 (stereo unspecified) | -25 | -1 | -2
O=C(Cn1c(=O)c2ccccc2c2ccccc21)Nc1ccc2c(c1)OCO2 | 27 | 42* | 9
O=C(Cc1c[nH]c2ncccc12)NC1CCCC1 | 1 | -4 | 3
COc1ccc(-n2c(=O)c3ccc(C(=O)NCCc4ccccc4)cc3n(CC(=O)Nc3ccc(C)cc3C)c2=O)cc1 | 4 | 8 | 0
Cc1ccc2c(c1)c(=O)c(C(=O)c1ccc(F)cc1)cn2CC(=O)Nc1ccc2c(c1)OCCO2 | 6 | 9 | 3
CC(=O)Nc1cccc(NC(=O)Cn2ccc3cc(Br)ccc32)c1 | 13 | 10 | -1
COc1ccc(NS(=O)(=O)c2cccc(NC(=O)CC(=O)c3ccc([N+](=O)[O-])cc3)c2)cc1 | 15 | 46* | 4
CC(NC(=O)c1ccccc1)c1nc2ccccc2n1CC(=O)Nc1ccc(C#N)cc1 (stereo unspecified) | 18 | 41* | 3
COc1ccc(CCNC(=O)CCCCn2c(=O)c3ccccc3n(Cc3cccc(Cl)c3)c2=O)cc1OC | 7 | 1 | 5
